{"source": "ChEMBL document CHEMBL3988442", "about": "“University of Dundee, Small-Polar-MMV Screening Library” (2021)", "note": "Potency and affinity values are given separately."}
{"biological_target": "Protein translocase subunit SecA (Escherichia coli (strain K12)) (UniProt P10408)", "sequence (P10408 whole entry)": "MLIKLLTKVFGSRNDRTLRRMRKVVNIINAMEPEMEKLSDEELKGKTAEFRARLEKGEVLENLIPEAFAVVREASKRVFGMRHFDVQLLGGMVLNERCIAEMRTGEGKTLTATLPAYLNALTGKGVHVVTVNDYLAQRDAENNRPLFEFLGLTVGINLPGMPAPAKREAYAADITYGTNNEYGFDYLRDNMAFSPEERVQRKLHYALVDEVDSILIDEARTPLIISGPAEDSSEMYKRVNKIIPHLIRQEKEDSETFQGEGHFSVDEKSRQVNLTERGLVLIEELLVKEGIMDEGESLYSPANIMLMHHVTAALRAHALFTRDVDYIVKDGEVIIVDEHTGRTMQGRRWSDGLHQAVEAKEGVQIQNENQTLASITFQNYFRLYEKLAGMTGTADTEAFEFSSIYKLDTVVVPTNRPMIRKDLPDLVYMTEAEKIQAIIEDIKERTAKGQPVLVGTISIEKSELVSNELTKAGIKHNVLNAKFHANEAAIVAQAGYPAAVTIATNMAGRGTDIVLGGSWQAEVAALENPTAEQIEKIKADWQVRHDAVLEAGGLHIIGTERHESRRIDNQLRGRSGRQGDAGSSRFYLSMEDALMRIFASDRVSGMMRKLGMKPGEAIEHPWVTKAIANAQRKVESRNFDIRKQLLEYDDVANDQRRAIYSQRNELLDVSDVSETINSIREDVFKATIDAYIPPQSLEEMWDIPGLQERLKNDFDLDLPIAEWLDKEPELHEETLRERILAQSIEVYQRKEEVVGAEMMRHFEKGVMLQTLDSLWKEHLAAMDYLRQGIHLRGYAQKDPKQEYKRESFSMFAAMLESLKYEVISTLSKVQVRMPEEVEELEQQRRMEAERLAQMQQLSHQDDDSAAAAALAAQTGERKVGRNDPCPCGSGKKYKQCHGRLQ", "assay": "Assay to Identify E. coli SecA ATPase Inhibitors", "type": "functional", "set-up": "scale not given: direction of the effect not stated beside the values", "conditions": "30 µM", "units": {"Percent Effect": "%"}}
{"smiles": "CC(C)COC(C)C(=O)NCc1ccc(OC(C)C)nc1", "note": "(stereo not given)", "Percent Effect": -1.41}
{"smiles": "CCc1n[nH]c(C2CN(CCc3cccs3)CCO2)n1", "note": "(stereo not given)", "Percent Effect": -7.68}
{"smiles": "CC(=O)N1CCCC(c2ccc(Nc3nc(C)cc(C)n3)cn2)C1", "note": "(stereo not given)", "Percent Effect": -3.24}
{"smiles": "CN(CC1(O)CCCN(CCC2CCCCC2)C1=O)C1CCOCC1", "note": "(stereo not given)", "Percent Effect": -5.39}
{"smiles": "Cc1noc(C2CCC3(CCN(C(=O)c4c(C)noc4C)CC3)O2)n1", "note": "(stereo not given)", "Percent Effect": -6.54}
{"smiles": "COc1ncccc1NC(=O)N1CCC(CNC(C)=O)CC1", "Percent Effect": -3.02}
{"smiles": "CN1CCN(CCCNC(=O)c2cc(Cl)c3c(c2)OCO3)CC1", "Percent Effect": 0.405}
{"smiles": "O=C(NS(=O)(=O)c1ccc2c(c1)OCCO2)c1ccc(Br)cc1F", "Percent Effect": -3.37}
{"smiles": "CCN1CCC(CNC(=O)C2(c3cccc(C)c3)CC2)C1", "note": "(stereo not given)", "Percent Effect": -2.88}
{"smiles": "CC(C)N(C)Cc1cnc2n1CCN(CCc1ccccc1)C2", "Percent Effect": -3.87}
{"smiles": "CNc1nc2c(c(C(=O)N3CCCC3)n1)CN(Cc1nccn1C)CC2", "Percent Effect": -4.21}
{"smiles": "Cc1ccc(-n2nnc(CC(=O)N3CCSCC3)c2C)cc1", "Percent Effect": -3.7}
{"smiles": "Cc1nc(CN2CCCC(N(C)Cc3nnsc3Cl)C2)no1", "note": "(stereo not given)", "Percent Effect": -5.44}
{"smiles": "Cc1nc(-c2ccccc2)sc1C(=O)NCCNc1ncccn1", "Percent Effect": -4.03}
{"smiles": "Cc1cc(=O)n(CC(=O)NCCC(C)C)c(-c2cccc(Cl)c2)n1", "Percent Effect": -6.74}
{"smiles": "CCn1ccnc1CN(C)C1CCCN(CCc2ccccc2)C1", "note": "(stereo not given)", "Percent Effect": -7.05}
{"smiles": "CCN1CCN(c2ncc(-c3cc(C)no3)c(-c3ccoc3C)n2)CC1", "Percent Effect": -4.09}
{"smiles": "COc1ccccc1CC(=O)N1CCC(NCc2c[nH]nc2C)CC1", "Percent Effect": -1.53}
{"smiles": "CN(Cc1cccc(F)c1)C1CCN(CCc2ccccn2)CC1", "Percent Effect": -3.25}
{"smiles": "CC(C)c1nc2n(n1)CC(NCc1nc(-c3cccnc3)no1)CC2", "note": "(stereo not given)", "Percent Effect": -3.79}
{"smiles": "CCc1noc(C(C)N2CCN(Cc3nc(C)c(C)o3)CC2)n1", "note": "(stereo not given)", "Percent Effect": -2.85}
{"smiles": "CCn1cnnc1C1CCN(C(=O)c2cnc3ccccc3n2)CC1", "Percent Effect": -1.53}
{"smiles": "CN(CC(=O)NCc1ccccn1)CC1CCCN1c1cccnn1", "note": "(stereo not given)", "Percent Effect": -1.59}
{"smiles": "CC(C)(NCC(=O)NCCC#N)c1ccc2c(c1)OCCO2", "Percent Effect": -3.57}
{"smiles": "Cc1ccc(NC2CCN(C(=O)c3cccc(F)c3F)CC2)nn1", "Percent Effect": 0.567}
{"smiles": "Clc1ccccc1C1(c2ccnc(-c3ncccn3)n2)CCNCC1", "Percent Effect": -3.79}
{"smiles": "O=C1CC(c2ccncc2)c2c(c(C(=O)O)cn2-c2ccc(F)cc2)N1", "note": "(stereo not given)", "Percent Effect": -3.81}
{"smiles": "O=C(NCCC(=O)N1CCCc2ccccc21)c1c(O)cc(F)cc1F", "Percent Effect": -5.79}
{"smiles": "CNC(=O)N1C[C@H]2CC[C@@]3(N=C(c4ccccc4)NC3=O)[C@H]2C1", "Percent Effect": -5.03}
{"smiles": "Cc1cc(CN(C)C2CCCN(Cc3noc(C4CC4)n3)C2)no1", "note": "(stereo not given)", "Percent Effect": -2.13}
{"smiles": "C=C1c2ccccc2C(=O)N1CCC(=O)N1CCNC(=O)C1", "Percent Effect": -2.89}
{"smiles": "CCOC(=O)CCNC(=O)N1CCN(c2nc3ccccc3n2C)CC1", "Percent Effect": -1.65}
{"smiles": "CNc1cc(N2CCCC2CNCc2c[nH]nc2C(C)(C)C)ncn1", "note": "(stereo not given)", "Percent Effect": -3.59}
{"smiles": "COCC1c2c(cnn2CC2CC2)CCN1Cc1nccs1", "note": "(stereo not given)", "Percent Effect": -2.49}
{"smiles": "CCc1nnc2n1CCN(C(=O)c1csc(-c3cnn(C)c3)n1)C2", "Percent Effect": -4.14}
{"smiles": "Cn1ncc2c1CCCC2NCc1cc(Br)cs1", "note": "(stereo not given)", "Percent Effect": -0.998}
{"smiles": "CCC(C)c1noc(C2CCN(C(=O)c3cccs3)CC2)n1", "note": "(stereo not given)", "Percent Effect": -0.878}
{"smiles": "CCn1cnnc1CNC(=O)NC(C)C(C)C", "note": "(stereo not given)", "Percent Effect": -4.76}
{"smiles": "O=C(CC1CCCC1)N1CCCC(c2n[nH]c3nccnc23)C1", "note": "(stereo not given)", "Percent Effect": -2.49}
{"smiles": "Fc1ccc2[nH]c(C3CCCN3CCc3ccccn3)nc2c1", "note": "(stereo not given)", "Percent Effect": -0.354}
